Measurements reported in the supplement of paper PMC9801561.
± gives the standard deviation of the averaged measurements.

Tests used:
[1] = tested on: Escherichia coli Nissle 1917; assay: area under OmniLog respiration curve over 48 h (OmniLog units x h); higher = more growth / nutrient utilisation; extreme values may be limits of the assay; details: incubation: 48 h, 37 °C
[2] = tested on: Escherichia coli Nissle 1917; assay: DuctApe activity index of respiration/growth curve (0 no growth to 9 maximum) (index 0-9); higher = more growth / nutrient utilisation, active = 3 or more; extreme values may be limits of the assay; details: incubation: 48 h, 37 °C
[3] = nutrient role: sole phosphorus source (pyruvate carbon)
[4] = nutrient role: sole sulfur source (pyruvate carbon)
[5] = nutrient role: C-Source, carbohydrate
[6] = nutrient role: sole nitrogen source (pyruvate carbon)
[7] = nutrient role: C-Source, carboxylic acid
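Wherever DuctApe activity index of respiration/growth curve (0 no growth to 9 maximum) is given: biolog PM4 phosphorus and sulfur plates, tetrazolium violet dye reduction read in the OmniLog every 15 min, kinetic curves scored by DuctApe, each plate run in triplicate.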

## N[C@@H](COP(=O)(O)O)C(=O)O [O-Phospho-L-Serine]
[1]; [3]
  area under OmniLog respiration curve: 8970 ± 510
[2]; [3]
  DuctApe activity index: 8.67 (active)

## CS(=O)(=O)CC[C@H](N)C(=O)O [L-Methionine Sulfone]
[1]; [4]
  area under OmniLog respiration curve: 31.6 ± 21
[2]; [4]
  DuctApe activity index: 0 (inactive)

## OC[C@H]1O[C@H](O[C@H]2[C@H](O)[C@@H](O)[C@@H](O[C@H]3[C@H](O)[C@@H](O)C(O)O[C@@H]3CO)O[C@@H]2CO)[C@H](O)[C@@H](O)[C@@H]1O (mixture of isomers) [Maltotriose]
[1]; [5]
  area under OmniLog respiration curve: 8540 ± 380
[2]; [5]
  DuctApe activity index: 8 (active)

## C[C@H](N)C(=O)N[C@@H](CCC(N)=O)C(=O)O
[1]; [6]
  area under OmniLog respiration curve: 8550 ± 1600
[2]; [6]
  DuctApe activity index: 8 (active)

## Cc1cn([C@H]2C[C@H](O)[C@@H](COP(=O)(O)O)O2)c(=O)[nH]c1=O [Thymidine 5`-Monophosphate]
[1]; [3]
  area under OmniLog respiration curve: 8850 ± 380
[2]; [3]
  DuctApe activity index: 8.67 (active)

## NC(=O)NC1NC(=O)NC1=O (stereo unspecified) [Allantoin]
[1]; [6]
  area under OmniLog respiration curve: 500 ± 670
[2]; [6]
  DuctApe activity index: 1.67 (inactive)

## OCC1(O)OC[C@H](O)[C@@H](O)[C@@H]1O (stereo partly drawn) [L-Sorbose]
[1]; [5]
  area under OmniLog respiration curve: 6370 ± 540
[2]; [5]
  DuctApe activity index: 7 (active)

## O=C(O)C(=O)O [Oxalic acid]
[1]; [7]
  area under OmniLog respiration curve: 5.41 ± 1.2
[2]; [7]
  DuctApe activity index: 0 (inactive)

## C[C@H](CCC(=O)NCCS(=O)(=O)O)[C@H]1CC[C@H]2[C@@H]3[C@H](O)C[C@@H]4C[C@H](O)CC[C@]4(C)[C@H]3C[C@H](O)[C@]12C [Taurocholic acid]
[1]; [4]
  area under OmniLog respiration curve: 2500 ± 890
[2]; [4]
  DuctApe activity index: 4 (active)

## COC(=O)C(C)=O [Methylpyruvate]
[1]; nutrient role: C-Source, ester
  area under OmniLog respiration curve: 8530 ± 550
[2]; nutrient role: C-Source, ester
  DuctApe activity index: 8.33 (active)

## C[C@H](N)C(=O)N[C@H](C(=O)O)[C@@H](C)O
[1]; [6]
  area under OmniLog respiration curve: 7530 ± 1100
[2]; [6]
  DuctApe activity index: 8 (active)

## O=C(O)[C@H]1OC(O)[C@H](O)[C@@H](O)[C@@H]1O (stereo partly drawn) [D-Glucuronic acid]
[1]; [7]
  area under OmniLog respiration curve: 10000 ± 950
[2]; [7]
  DuctApe activity index: 9 (active)

## O=C(O)COP(=O)(O)O [Phospho-Glycolic acid]
[1]; [3]
  area under OmniLog respiration curve: 9060 ± 940
[2]; [3]
  DuctApe activity index: 8.67 (active)

## O=P(O)(O)OC[C@H]1OC(O)[C@@H](O)[C@@H](O)[C@@H]1O (stereo partly drawn) [D-Mannose-6-Phosphate]
[1]; [3]
  area under OmniLog respiration curve: 8540 ± 570
[2]; [3]
  DuctApe activity index: 8.33 (active)

## CC(=O)CC(=O)O [Acetoacetic acid]
[1]; [7]
  area under OmniLog respiration curve: 784 ± 630
[2]; [7]
  DuctApe activity index: 0 (inactive)

## O=C(O)CCCCCCCCC(=O)O [Sebacic acid]
[1]; [7]
  area under OmniLog respiration curve: 4.72
[2]; [7]
  DuctApe activity index: 0 (inactive)

## Cc1c[nH]c(=O)[nH]c1=O [Thymine]
[1]; [6]
  area under OmniLog respiration curve: 67 ± 110
[2]; [6]
  DuctApe activity index: 0 (inactive)

## O=P(O)(O)OC[C@H]1OC(O)C[C@@H](O)[C@@H]1O (stereo partly drawn) [2-Deoxy-D-Glucose 6-Phosphate]
[1]; [3]
  area under OmniLog respiration curve: 4.72
[2]; [3]
  DuctApe activity index: 0 (inactive)

## O=C[C@@H](O)[C@H](O[C@@H]1O[C@H](CO)[C@H](O)[C@H](O)[C@H]1O)[C@H](O)CO [3-O-b-D-Galactopyranosyl-D-Arabinose]
[1]; [5]
  area under OmniLog respiration curve: 8530 ± 550
[2]; [5]
  DuctApe activity index: 8.33 (active)

## O=P(O)(O)O[C@H]1[C@H](OP(=O)(O)O)[C@@H](OP(=O)(O)O)[C@H](OP(=O)(O)O)[C@@H](OP(=O)(O)O)[C@H]1OP(=O)(O)O [Inositol Hexaphosphate]
[1]; [3]
  area under OmniLog respiration curve: 8630 ± 520
[2]; [3]
  DuctApe activity index: 8.67 (active)

## N[C@@H](Cc1ccc(O)cc1)C(=O)O [L-Tyrosine]
[1]; [6]
  area under OmniLog respiration curve: 1110 ± 450
[2]; [6]
  DuctApe activity index: 2.33 (inactive)

## NC(=O)NCCC[C@H](N)C(=O)O [L-Citrulline]
[1]; [6]
  area under OmniLog respiration curve: 1240 ± 540
[2]; [6]
  DuctApe activity index: 2.33 (inactive)

## O=C(O)[C@@H](O)[C@H](O)C(=O)O [D-Tartaric acid]
[1]; [7]
  area under OmniLog respiration curve: 8.46 ± 6.5
[2]; [7]
  DuctApe activity index: 0 (inactive)
